Data: PubChem BioAssay (Tox21)
Records with an inconclusive call do not appear. Where a call stands in place of a potency, no number is given. Activity calls are given as the source filed them. Calls follow the shape of the dose curve; as a rule, active = well fitted inhibition curve with a large enough effect in the repeat runs; inconclusive = weak or mixed curves, or effect the other way; inactive = no such curve, though single readings can be large or run the other way.

biological target: Nuclear receptor ROR-gamma (Homo sapiens) (UniProt P51449); test: qHTS assay to identify small molecule antagonists of the retinoid-related orphan receptor gamma (ROR-gamma) signaling pathway (AID 1159521; also: nearly all actives have a fitted effect of over 50% in size); settings: Tet-on RORgamma CHO cells, RORE-luciferase, 16 h; series mostly up to 92.4 µM
Description: U.S. Tox21 Program National Center for Advancing Translational Sciences [NCATS] NIH Chemical Genomics Center [NCGC] U.S. Environmental Protection Agency [EPA] National Institutes of Environmental Health Sciences [NIEHS] National Toxicology Program [NTP] U.S. Food and Drug Administration [FDA] Tox21 Assay Overview: Nuclear steroid hormone receptors are involved in many biological processes including inflammatory responses, cell proliferation, and apoptosis. Environmental factors or compounds disrupting these nuclear receptor pathways and gene expression may promote susceptibility to immunotoxicants and autoimmune diseases. One important group of these expression factors are the retinoid-related orphan receptors. To assess compounds that may interfere with the retinoid-related orphan receptor gamma (ROR-gamma) transcription factor, a cell-based luciferase assay was used. The CHO cell-based assay utilizes a TET-inducible ROR expression factor and ROR response element-LUC reporter gene. Reporter gene activity was induced using Doxycycline Hyclate and measured after 16 hr incubation. Tet-on ROR gamma CHO cells were used to screen against the Tox21 10K compound library for ROR gamma antagonists by quantification of decreased reporter gene activity in terms of decreased luminescence.
Tox21 Assay Protocol Summary: Tet-on ROR gamma CHO cells were dispensed at 1,000 cells in 4 uL of culture medium per well into white wall/solid bottom 1536-well plates using a Multidrop Combi (Thermo Scientific, Waltham, MA) dispenser. Following incubation at 37 C and 5% CO2 for 4 hr, 23 nL of compounds dissolved in DMSO, positive controls or DMSO only were transferred by a Pintool station (Kalypsys, San Diego, CA) and after 2 hr incubation at 37 C, one ul of 1 uM (final concentration) of Doxycycline Hyclate was added to all the wells by using a Flying Reagent Dispenser (FRD) (Aurora Discovery, San Diego, CA). After 16 hr incubation at 37 C and 5% CO2, 5 uL of ONE-Glo reagent (Promega Corporation, Madison, WI) was added to each assay plate using FRD. After 30 min incubation at room temperature, luminescence was quantified on a ViewLux plate reader (Perkin Elmer, Waltham, MA).
Potency is read from the fitted curve at half-maximal effect.

| Compound | Potency |
| --- | --- |
| CCCCOc1ccc(CC(=O)NO)cc1 | inactive |
| CC(C)CC=O | inactive |
| CC/C(=C\C(=N/O)C(N)=O)C(C)[N+](=O)[O-] (stereo not given) | inactive |
| O=C(NS(=O)(=O)/C=C/c1cccs1)c1ccc(F)cc1Br | inactive |
| CCOC(=O)C1=NN(c2ccccc2)C(=O)C1 | inactive |
| O=C(Nc1ccccc1)OCC(CN1CCCCC1)OC(=O)Nc1ccccc1 (stereo not given) | inactive |
| O=[N+]([O-])c1cccc(Cl)c1Cl | inactive |
| O=C(Cl)c1ccc([N+](=O)[O-])cc1 | inactive |
| SC1CCCC1 | inactive |
| NC(N)=NN=C(/C=C/c1ccc([N+](=O)[O-])o1)/C=C/c1ccc([N+](=O)[O-])o1 | 7.5 µM (active) |
| CC(=O)OCCc1ccccc1 | inactive |
| CC1(C)[C@H]2CC[C@]1(C)[C@H](O)C2 | inactive |
| CCCCOCCOCCOCCOCCO | inactive |
| CNCC[C@@H](Oc1ccccc1C)c1ccccc1 | inactive |
| OCC1CC2CC1C1CCC(CO)C21 (stereo not given) | inactive |
| CC(C)NCC(O)c1cc(O)cc(O)c1 (stereo not given) | inactive |
| CC(C)c1ccc2c(C(C)C)cc(C(C)C)c(S(=O)(=O)O)c2c1 | inactive |
| Cc1cccc(OCCOc2cccc(C)c2)c1 | inactive |
| OCCC1CCCCN1 (stereo not given) | inactive |
| CCCCCCCC/C=C\CCCCCCCC(N)=O | inactive |

| Compound | Potency |
| --- | --- |
| CC(=O)N(CC(=O)N(C)C)c1ccccc1 | inactive |
| CC(=O)O[C@H]1C[C@@H]2CC[C@@H]3[C@H](CC[C@@]4(C)[C@H]3C[C@H]([N+]3(C)CCCCC3)[C@@H]4OC(C)=O)[C@@]2(C)C[C@@H]1N1CCCCC1 | inactive |
| O=C(O)c1cccc(N(Cc2cccnc2)c2ccc(OC(F)F)c(OC(F)F)c2)c1 | 30.6 µM (active) |
| CC(C(=O)O)c1ccc(-c2ccccc2)c(F)c1 (stereo not given) | inactive |
| CCCCCC(CO)CCC (stereo not given) | inactive |
| O=C(c1ccccc1)c1ccc2n1CCC2C(=O)O (stereo not given) | inactive |
| N#CCc1cccc(C(F)(F)F)c1 | inactive |
| CCCCCc1ccc(N)cc1 | inactive |
| CCC(=O)OC(C)(C)C1CC=C(C)CC1 (stereo not given) | inactive |
| O=C(CC(=O)c1ccccc1)c1ccccc1 | inactive |
| CCOC(=O)CC(=O)c1cc(F)c(Cl)nc1Cl | inactive |
| CCN1CCC[C@H]1CNC(=O)c1c(OC)ccc(Br)c1OC | inactive |
| COC(=O)CSc1cc(N=c2sc(=O)n3n2CCCC3)c(F)cc1Cl | inactive |
| CC[C@@H]1C[C@H](N(Cc2cc(C(F)(F)F)cc(C(F)(F)F)c2)C(C)=O)c2cc(C(F)(F)F)ccc2N1C(=O)OC(C)C | inactive |
| C=CC(=O)OCC(C)OCC(C)OCC(C)OC(=O)C=C (stereo not given) | 30.6 µM (active) |
| O=C1c2cccc(O)c2C(=O)c2c(O)cc(CO)cc21 | inactive |
| CCOC(=O)[C@H](CCc1ccccc1)N[C@H]1CCc2ccccc2N(CC(=O)O)C1=O | inactive |
| CCN(CC)C(C)=O | inactive |
| CNS(=O)(=O)Cc1ccc2[nH]cc(CCN(C)C)c2c1 | inactive |
| CCCCCOC(=O)COc1cc(N2C(=O)C3=C(CCCC3)C2=O)c(F)cc1Cl | inactive |
